ATXN2 expr inh: inhibitors of ATXN2 expression; hit rate 0.72% among 360,000; HEK-293 ATXN2-luciferase reporter, luminescence, 24 h; Potency, µM (series often up to 57 µM), for the others: at the highest dose activity change, negative = inhibition, usual class: inhibitors; note: % is set by controls: 0 for no effect and ±100 for the full control effect; nearly all actives have a fitted effect of over 55% in size
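ATXN2-luciferase reporter cells (luciferase flanked by upstream and downstream ATXN2 gene portions) were treated 24 h at 37 °C with compounds at up to 57 uM. SteadyGlo luminescence gave expression; GF-AFC fluorescence gave viability.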
HepG2 viability: HepG2 cytotoxicity, counter-screen for TGF-b inhibitors; AID 588856; HepG2 CAGA-GFP viability, ATP luminescence, 18 h; Potency, µM (doses to about 46.1 µM), inactives show top-dose activity change, negative = cytotoxicity, actives largely listed as cytotoxic; hit rate 0.76% among 410,000
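HepG2 CAGA-GFP cells (1000/well, DMEM with 1% FBS) received compound, then TGF-beta at 500 pg/mL final, and were incubated 18 hours at 37 degrees C. Viability was read by CellTiter-Glo luminescence. Media-only wells were set as complete cell-killing and DMSO as no toxicity.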
HT1080 IDH1KD tx: toxicity to HT-1080 IDH1 knockdown cells (counter line); Potency, µM (series often up to 46.1 µM), without a hit: top-dose activity, negative = toxicity, actives largely listed as cytotoxic; AID 686971; hit rate 2% among 360,000; HT-1080 IDH1 knockdown viability, ATP luminescence, 48 h;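 note: 0% = DMSO wells and -100% = cell-free medium wells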
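Viability of IDH1-knockdown HT-1080 fibrosarcoma cells was assessed by CellTiter-Glo after 48 h at 37 °C with titrated compound; concentration-effect curves were classified by fit quality and response size.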
HT1080NT lethal: kills 2HG-producing HT-1080-NT fibrosarcoma cells; HT-1080-NT fibrosarcoma viability, CellTiter-Glo ATP luminescence, 48 h; Potency, µM (titrated, usually from 46.1 µM), for inactives: top-dose activity, negative = less viability, hits mostly cytotoxic; hit rate 1.6% among 360,000; AID 686970;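 note: NT is the 2HG producing partner of a matched IDH1 knockdown line; 0% = DMSO-treated cells and -100% = media-only wells without cells; nearly all actives have a fitted effect of over 55% in size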
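Viability of the 2HG-overproducing fibrosarcoma line after 48 hours of compound exposure at 37 degrees C was determined by luminescence with CellTiter-Glo, and concentration-effect curves were then fitted and categorized.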
S2 tox: cell viability loss in ATXN counter-screen; hit rate 0.49% among 400,000; S2 cells (HEK-293 line with an ATXN2-luciferase reporter) viability, CellTiter-Fluor protease fluorescence, 24 h; AID 651635; Potency, µM (series often up to 56.7 µM), usual class: cytotoxic; note: nearly all actives have a fitted effect of over 40% in size
TGFb SMAD3 inh: blocks TGF-b signaling; HepG2 CAGA-GFP TGF-b/SMAD3 reporter, GFP fluorescence, 18 h; TGF-beta stimulated, 500 pg/mL final; Potency, µM (top dose mostly 46.1 µM), inactives show top-dose activity, negative = inhibition, hits mostly inhibitors; hit rate 1.2% among 410,000; note: % is set by controls: 0 for no effect and ±100 for the full control effect; nearly all actives have a fitted effect of over 65% in size
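Read-out: total well GFP (ex488/em500-530) summed from mean per-cell fluorescence. Cells: HEPG2 CAGA-GFP, 1% FBS DMEM, 18 h at 37 degrees C with 500 pg/mL final TGF-beta. Unstimulated wells served as the full-inhibition control; stimulated DMSO wells = 0%.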
* marks the source's active call; other numbers are inactive results; ! = not active in a repeat; [ ] = another dose, or the depositor's remark. An excerpt weighted towards active compounds, which were near 3.9% of everything screened. Calls come from the whole dose curve; as a rule, active = well fitted curve in the direction sought with a large enough effect; inconclusive = small, poorly fitted or top-dose-only effect, or another doubt; inactive = no such curve, though single readings can be large; an effect the other way counts as inactive or inconclusive. Potency is the fitted concentration of half-maximal effect.

Results for Cc1ccc(NC(=O)/C=C/c2ccc(S(=O)(=O)N3CCOCC3)cc2)cc1S(=O)(=O)N(C)C ?
ATXN2 expr inh: 28µM*; HepG2 viability: -2%; HT1080 IDH1KD tx: 26µM*; HT1080NT lethal: inconclusive; S2 tox: inconclusive; TGFb SMAD3 inh: -1%

Results for Cc1cc(C)n2c(Nc3ccc(C(C)C)cc3)c(-c3ccsc3)nc2n1 ?
HepG2 viability: -21%; TGFb SMAD3 inh: 3.5µM*

How did CCOc1ccc(S(=O)(=O)NCCc2c(C)[nH]c3c(Cl)cccc23)cc1C do in these assays?
ATXN2 expr inh: inconclusive; HepG2 viability: 18µM*; S2 tox: inactive; TGFb SMAD3 inh: 16µM*

What do the screens show for `COc1ccc(OC)c(-c2ccnc(-n3ncc(C(=O)N4CCN(CCO)CC4)c3C3CC3)n2)c1`?
S2 tox: inactive

Results for CC(=O)Nc1ccc(SCC(Cc2ccccc2)N2CCN(CCc3ccccc3)CCC2=O)cc1 (stereo not given) ?
HepG2 viability: -7%; TGFb SMAD3 inh: inconclusive

Results for Cc1ccc(-n2[nH]c(C)c(C=NC34CN5CN(CN(C5)C3)C4)c2=O)cc1C ?
ATXN2 expr inh: 1%; HepG2 viability: 10µM*; HT1080 IDH1KD tx: inconclusive; HT1080NT lethal: inconclusive; S2 tox: inactive; TGFb SMAD3 inh: 9%

What do the screens show for `Fc1ccccc1-c1ccc(/C=N/Nc2nc3ccccc3[nH]2)o1`?
HepG2 viability: -57%; HT1080 IDH1KD tx: 26µM*; HT1080NT lethal: inconclusive; S2 tox: inactive; TGFb SMAD3 inh: 13µM*

Results for COc1cc(C(=O)O/N=C2\C=CC(=O)C(C)=C2)cc(OC)c1OC ?
ATXN2 expr inh: 37%; HepG2 viability: -108%; HT1080 IDH1KD tx: inconclusive; HT1080NT lethal: 23µM*; S2 tox: inconclusive; TGFb SMAD3 inh: inconclusive

Results for CCc1ccc(N2CC(c3nc4ccccc4n3Cc3ccccc3C)CC2=O)cc1 (stereo not given) ?
ATXN2 expr inh: inconclusive; HepG2 viability: -26%; S2 tox: inconclusive; TGFb SMAD3 inh: 10µM*

How did Cc1ccccc1C(=O)N1CCN(c2ccc(NC(=O)c3ccco3)cc2Cl)CC1 do in these assays?
ATXN2 expr inh: 32µM*; HepG2 viability: -20%; HT1080 IDH1KD tx: inconclusive; HT1080NT lethal: inconclusive; S2 tox: inconclusive; TGFb SMAD3 inh: inconclusive

What do the screens show for `Cn1cc(/C=N/n2cnc3scc(-c4ccc(Cl)cc4)c3c2=O)c2ccccc21`?
ATXN2 expr inh: -17%; HepG2 viability: 3%; HT1080 IDH1KD tx: 0.46µM*; HT1080NT lethal: inconclusive; S2 tox: inconclusive; TGFb SMAD3 inh: -26%

Results for NC(Cc1ccc(Cl)cc1)c1csc(NC(=O)NCC2CCCCC2)n1 (stereo not given) ?
ATXN2 expr inh: inconclusive; HepG2 viability: 13µM*; HT1080 IDH1KD tx: 16µM*; HT1080NT lethal: 16µM*; S2 tox: 35µM*; TGFb SMAD3 inh: inconclusive

How did Nc1nc(=S)c2n[nH]nc2[nH]1 do in these assays?
HepG2 viability: -28%; TGFb SMAD3 inh: -22%

Results for C[C@H](CO)N1C[C@H](C)[C@@H](CN(C)Cc2ccc(C(=O)O)cc2)Oc2c(NC(=O)C3CC3)cccc2C1=O ?
ATXN2 expr inh: 3%; HepG2 viability: 6%; HT1080 IDH1KD tx: 8%; HT1080NT lethal: 6%; S2 tox: inactive; TGFb SMAD3 inh: -5%

How did COc1cccc(-c2cc(=O)c3cc(NC(=O)c4ccccc4)ccc3[nH]2)c1 do in these assays?
ATXN2 expr inh: -16%; HepG2 viability: -7%; HT1080 IDH1KD tx: 3.7µM*; HT1080NT lethal: 3.7µM*; S2 tox: inconclusive; TGFb SMAD3 inh: inconclusive

Results for COc1cccc(Nc2sc(C(=O)c3ccc(Cl)cc3)c(N)c2C(=O)NCc2ccc(C)cc2)c1 ?
HepG2 viability: -27%; TGFb SMAD3 inh: 13µM*

What do the screens show for `CCc1ccc(S(=O)(=O)/N=C2\C=C(Nc3cccc(C(=O)O)c3)C(=O)c3ccccc32)cc1`?
ATXN2 expr inh: 32µM*; HepG2 viability: -89%; HT1080 IDH1KD tx: 7.3µM*; HT1080NT lethal: 8.2µM*; S2 tox: 25µM*; TGFb SMAD3 inh: inconclusive

How did O=C(COc1ccc(Cl)cc1)Nc1sc2c(c1C(=O)Nc1cccc(Cl)c1)CCCC2 do in these assays?
HepG2 viability: -1%; TGFb SMAD3 inh: -1%

How did Cc1ccc(CNC(=O)c2cccn2-c2nnc(N3CCCC3)s2)cc1 do in these assays?
HepG2 viability: -32%; TGFb SMAD3 inh: inconclusive

What do the screens show for `COc1ccc2[nH]c3nc(SCc4nnc(-c5ccc(C)cc5)o4)nnc3c2c1`?
ATXN2 expr inh: 20µM*; HepG2 viability: -2%; HT1080 IDH1KD tx: inconclusive; HT1080NT lethal: inconclusive; TGFb SMAD3 inh: 9%

Results for O=c1[nH]c(=O)n([C@H]2C[C@H](O)[C@@H](CO)O2)cc1F ?
ATXN2 expr inh: 7.9µM*!; HepG2 viability: -5%; HT1080 IDH1KD tx: 0.73µM*; HT1080NT lethal: 0.46µM*; S2 tox: inconclusive; TGFb SMAD3 inh: -3%

How did NC(=O)[C@@H]1CSSCCC(=O)N[C@@H](CCCCN=C(N)N)C(=O)NCC(=O)N[C@@H](CC(=O)O)C(=O)N[C@@H](Cc2c[nH]c3ccccc23)C(=O)N2CCC[C@H]2C(=O)N1 do in these assays?
ATXN2 expr inh: 9%; S2 tox: inactive

Results for O=C1C=C(Nc2ccc(Cl)cc2)CC(c2ccccc2)C1 (stereo not given) ?
ATXN2 expr inh: -24%; HepG2 viability: 0%; HT1080 IDH1KD tx: 9.2µM*; HT1080NT lethal: 12µM*; S2 tox: inactive; TGFb SMAD3 inh: -21%

What do the screens show for `CCCCCCCCN1C(=O)[C@H](CC(=O)NCCc2ccccc2OC)C[C@@]2(C(=O)OCC)CCCC=C12`?
ATXN2 expr inh: inconclusive; HT1080 IDH1KD tx: inconclusive; HT1080NT lethal: inconclusive; S2 tox: 22µM*

Results for CC1=C(c2ccc(C(C)C)cc2)S(=O)(=O)NC1=NCc1ccccc1Br ?
HepG2 viability: -35%; TGFb SMAD3 inh: -2%

What do the screens show for `Cc1ccc(S(=O)(=O)c2cn(C)c3cc(N4CCCC4)c(F)cc3c2=O)c(C)c1`?
HepG2 viability: -20%; TGFb SMAD3 inh: -24%

Results for O=C(NCCn1cc(SCc2ccccc2F)c2ccccc21)c1cccs1 ?
ATXN2 expr inh: inconclusive; HepG2 viability: -29%; S2 tox: inconclusive; TGFb SMAD3 inh: 10µM*

What do the screens show for `O=S(=O)(Nc1cc(F)ccc1F)c1ccc2[nH]c3c(c2c1)CCCC3`?
ATXN2 expr inh: inconclusive; HepG2 viability: -52%; S2 tox: inconclusive; TGFb SMAD3 inh: inconclusive

Results for CCOC(=O)C1CCCN(C(=O)Cn2ncc3c4ccccc4n(C)c3c2=O)C1 (stereo not given) ?
ATXN2 expr inh: -2%; HepG2 viability: -7%; S2 tox: inactive; TGFb SMAD3 inh: -23%

How did CO[C@H]1C=CC=C(C)C(=O)NC2=CC(=O)C(NCCN(C)C)=C(C[C@@H](C)C[C@H](OC)[C@@H](O)[C@@H](C)C=C(C)[C@@H]1OC(N)=O)C2=O do in these assays?
ATXN2 expr inh: 0.077µM*

Screens from PubChem.
